Screening data: PubChem BioAssay, several laboratories
In the library only some 2.7% were active in any assay of this set; here they are far more common.
FAS-TE inh: FAS thioesterase (human) inhibition; P49327; recombinant FAS-TE, OMFH fluorogenic substrate, fluorescence endpoint; inhibition, % at 15 µM; actives 0.67% (n = 360,000); AID 602261;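 active = compounds whose normalised, plate-corrected inhibition of enzyme fluorescence in the single-dose primary screen is 50% or more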
proKLK7 act: activates the human kallikrein-7 zymogen; P49862; purified proKLK7, EDANS-DABCYL substrate fluorescence; 100% is mature enzyme control, 0% vehicle; activation, % at 7 µM; actives 0.9% (n = 370,000); AID 652039;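 active = activation above the mean of all tested compounds plus 3 SD, computed per campaign excluding outliers beyond control limits, cut at about 13% in these data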
Neddylation inh: cullin neddylation inhibition; TR-FRET cullin neddylation, biochemical; calls only at 25 µM; actives 0.58% (n = 360,000); AID 651699; in the data active = inhibition above about 36%
Target sequence (P61081 whole entry, looked up): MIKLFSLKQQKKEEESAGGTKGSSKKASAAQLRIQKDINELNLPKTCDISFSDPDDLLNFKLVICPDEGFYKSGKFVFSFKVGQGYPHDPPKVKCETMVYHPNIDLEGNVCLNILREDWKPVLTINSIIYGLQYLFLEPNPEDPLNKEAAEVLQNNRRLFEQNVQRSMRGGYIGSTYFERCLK
Target sequence (Q13564 whole entry, looked up): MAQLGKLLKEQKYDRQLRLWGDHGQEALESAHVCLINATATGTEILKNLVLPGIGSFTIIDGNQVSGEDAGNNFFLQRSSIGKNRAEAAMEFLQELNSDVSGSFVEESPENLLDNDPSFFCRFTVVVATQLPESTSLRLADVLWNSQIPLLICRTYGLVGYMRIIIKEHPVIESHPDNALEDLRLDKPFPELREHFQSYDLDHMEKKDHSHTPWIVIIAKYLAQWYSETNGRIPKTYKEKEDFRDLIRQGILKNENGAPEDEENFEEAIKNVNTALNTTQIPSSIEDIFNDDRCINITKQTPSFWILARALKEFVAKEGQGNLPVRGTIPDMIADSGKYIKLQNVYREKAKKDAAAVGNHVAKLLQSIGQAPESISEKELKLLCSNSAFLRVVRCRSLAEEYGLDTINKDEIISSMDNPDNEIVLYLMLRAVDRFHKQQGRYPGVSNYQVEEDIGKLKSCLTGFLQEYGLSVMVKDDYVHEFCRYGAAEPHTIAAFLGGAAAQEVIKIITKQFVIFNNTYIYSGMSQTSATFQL
PfG6PD inh: PfG6PD (Plasmodium falciparum) enzyme inhibition; PfGluPho enzyme, NADPH resazurin-diaphorase fluorescence; AID 504690; inhibition, % at 20 µM; actives 0.78% (n = 350,000);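 active = inhibition reaching at least a set limit at 20 µM in the primary screen, cut at about 59% in these data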
PfGluPho conf: confirmation of Plasmodium falciparum G6PD inhibitors. shares compounds with PfG6PD inh. recombinant PfGluPho, NADPH-diaphorase-resazurin fluorescence. inhibition, % at 20 µM. actives 34% (n = 2,400). AID 504753;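 active = inhibition of at least 50% at 20 µM in any single replicate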
Diaphorase 10uM: diaphorase inhibition or oxidation at 10 uM NADPH | actives 39% (n = 820) | AID 504862 | inhibition, % at 20 µM | diaphorase-coupled resazurin reduction, fluorescence, NADPH 10 uM | shares compounds with PfG6PD inh;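 active = average inhibition reaching 50% or more with the compound at 20 µM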;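 note: resorufin red fluorescence formed as diaphorase reduces resazurin using NADPH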
Diaph ctr 30uM: counter-screen for P. falciparum G6PD inhibitors: diaphorase inhibitors, oxidizers. inhibition, % at 20 µM. actives 29% (n = 820). shares compounds with PfG6PD inh. Diaphorase/resazurin coupled assay, resorufin fluorescence, 30 uM NADPH;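 active = inhibition averaging 50% or more, tested at 20 µM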
Large screens that a line does not name were inactive (follow-up assays come after a bar, where shown).

COCCCn1c(N)c(C(=O)NCc2ccco2)c2nc3ccccc3nc21	proKLK7 act 33.5 (no result: FAS-TE inh, Neddylation inh)
O=c1[nH]c2ccccc2n1C1CCN(C(c2ccccc2)c2nnnn2-c2ccc3c(c2)OCCO3)CC1 (configuration not stated)	none (no result: PfG6PD inh)
Cc1ccc(-c2cc(-c3ccccc3)cc(-c3ccccc3)[n+]2-c2ccccc2)cc1	none
CC1(C)OC1COc1c2occc2cc2ccc(=O)oc12 (configuration not stated)	none
C[C@H]1CN([C@@H](C)CO)C(=O)CCCn2cc(nn2)CO[C@@H]1CN(C)C(=O)Oc1cccc2ccccc12	none (no result: FAS-TE inh, Neddylation inh, PfG6PD inh)
COC(=O)C1C(c2ccc(Cl)cc2)CC2CCC1N2C (configuration not stated)	none (no result: FAS-TE inh, Neddylation inh, PfG6PD inh)
COc1ccc(Cc2cn(C)c(N)n2)cc1	none (no result: FAS-TE inh, Neddylation inh, PfG6PD inh)
Cc1ccc(-c2cc(-c3ccc(C)cc3)[n+](-c3ccccc3)c(-c3ccc(C)cc3)c2)cc1	Neddylation inh active (no result: proKLK7 act)
CCOP1(=S)Oc2cc3c(cc2C(C(=O)OC)(C(F)(F)F)O1)OCO3 (configuration not stated)	PfG6PD inh 64.0
CN1CCc2cc3c(c4c2C1Cc1ccccc1-4)OCO3 (configuration not stated)	PfG6PD inh 88.9 | PfGluPho conf inactive
C=CC1C[N+]2(C)CCC1CC2C(O)c1ccnc2ccccc12 (configuration not stated)	none (no result: FAS-TE inh, Neddylation inh, PfG6PD inh)
CC(=O)NCC1=C(c2ccc(S(C)(=O)=O)cc2)C[C@@H]2CC[C@H]1N2CCOc1ccccc1	none (no result: FAS-TE inh, Neddylation inh, PfG6PD inh)
CN1C(=O)NC(=O)/C(=C/c2ccc([N+](=O)[O-])s2)C1=O	PfG6PD inh 81.5
CCCCn1c(NC(=O)c2ccc(Br)o2)c(C(=O)OCC)c2nc3ccccc3nc21	proKLK7 act 18.6 (not shown: Neddylation inh)
C=CCN1CC[C@]23c4c5ccc(O)c4OC2C(=O)CC[C@@]3(O)[C@H]1C5 (some centres not stated)	none (no result: FAS-TE inh, Neddylation inh, PfG6PD inh)
O=C1NC(=O)N(c2ccccc2)C(=O)/C1=C\c1ccc([N+](=O)[O-])s1	PfG6PD inh 80.9 (no result: FAS-TE inh, Neddylation inh)
Cc1cc(O)c2c(c1)C(=O)[C@@]13C(=C2O)C(=O)[C@H]2C(O)[C@@H]1[C@H]1C(O)[C@@H]3C(=O)C3=C(O)c4c(O)cc(C)cc4C(=O)[C@@]312 (some centres not stated)	none (no result: FAS-TE inh, Neddylation inh, PfG6PD inh)
Cc1nc2ccccc2c(=O)n1/N=C/c1cc(Br)cc(Br)c1O	Neddylation inh active
C=C(C)[C@@]12OC3(c4ccccc4)O[C@@H]1C1[C@@H]4O[C@]4(CO)[C@@H](O)[C@]4(O)C(=O)C(C)=C[C@H]4[C@@]1(O3)[C@H](C)[C@H]2OC(=O)/C=C/C=C/c1ccccc1 (some centres not stated)	FAS-TE inh 57.0 (no result: proKLK7 act)
CC(C)(C)n1nnnc1C1CN=C(c2ccccc2)c2ccccc2N1 (configuration not stated)	none (no result: FAS-TE inh, Neddylation inh, PfG6PD inh)
O=C1NC(=O)C(=Cc2ccc(-c3cc(Cl)ccc3[N+](=O)[O-])o2)C(=O)N1	PfG6PD inh 69.2 | PfGluPho conf inactive
O=c1[nH]sc2cc(F)ccc12	PfG6PD inh 63.3 | PfGluPho conf 52.5 | Diaphorase 10uM inactive | Diaph ctr 30uM inactive
CC12CCC(O)CC1CCC1C2CCC2(C)C(C(=O)CO)CCC12 (configuration not stated)	none (no result: PfG6PD inh)
O=C(c1cc(Cl)cc(Cl)c1)N1Cc2ccccc2-n2nncc2C1	none
NS(=O)(=O)c1ccc(-c2ccc(C=C3C(=O)NC(=O)NC3=O)o2)cc1	PfG6PD inh 77.7 | PfGluPho conf 80.4 | Diaphorase 10uM inactive | Diaph ctr 30uM inactive
CCCCn1nnnc1C(c1cccs1)N1CCC2(CC1)C(=O)NCN2c1ccccc1 (configuration not stated)	none (no result: PfG6PD inh)
COc1ccc(-n2nnnc2C(c2cccc(OC)c2OC)N2CCC(n3c(=O)[nH]c4ccccc43)CC2)cc1 (configuration not stated)	none (no result: PfG6PD inh)
CNS(=O)(=O)c1ccc(-c2ccc(C=C3C(=O)NC(=O)NC3=O)o2)cc1	PfG6PD inh 80.6 | PfGluPho conf 54.9 | Diaphorase 10uM inactive | Diaph ctr 30uM inactive
COc1cc(/C=C/c2nc3ccccc3c(=O)n2-c2ccccc2O)ccc1O	PfG6PD inh 84.3 | PfGluPho conf inactive
CCOC(=O)[C@]12Cc3c(cc(OC)c(OC)c3OC)[C@H]1N(C(C)C)C(=O)c1cc(OC)ccc12	none (no result: PfG6PD inh)
O=C1Nc2ccccc2Oc2ccccc21	none
O=C1C2CC=CCC2C(=O)N1SC(Cl)(Cl)Cl (configuration not stated)	none (no result: FAS-TE inh, Neddylation inh, PfG6PD inh)
CN(C)C(=S)SSC(=S)N(C)C	PfG6PD inh 95.0
C[C@@H]1CNCCN1c1ccc(N2CC[C@H](O)C2)c(C#N)c1	none (no result: FAS-TE inh, Neddylation inh, PfG6PD inh)
O=C1NC(=O)C(=Cc2csc3ccccc23)C(=O)N1	PfG6PD inh 65.2 | PfGluPho conf inactive
C[C@@H]1CNCCN1c1ccc(N2CC[C@@H](O)C2)c(C#N)c1	none (no result: FAS-TE inh, Neddylation inh, PfG6PD inh)
CC(C)=CCOc1c2occc2cc2ccc(=O)oc12	PfG6PD inh 67.7 | PfGluPho conf inactive
CC(=O)n1cc(C=C2C(=O)NC(=O)NC2=O)c2ccccc21	PfG6PD inh 66.4 | PfGluPho conf inactive
CC(=O)N1c2ccccc2C(c2ccccc2)=NCC1C(=O)NC1CCCCC1 (configuration not stated)	none (no result: FAS-TE inh, Neddylation inh, PfG6PD inh)
NS(=O)(=O)c1ccc(-c2ccc(C=C3C(=O)NC(=S)NC3=O)o2)cc1	none (no result: FAS-TE inh, Neddylation inh, PfG6PD inh)
O=C1C=C(N2CC2)c2ccccc2C1=O	PfG6PD inh 99.7 | PfGluPho conf 72.2 | Diaphorase 10uM 54.4 | Diaph ctr 30uM 63.2
CC1=C(O)C(=O)C=C2C1=CC=C1C2(C)CCC2(C)C3CC(C)(C(=O)O)CCC3(C)CCC12C (configuration not stated)	PfG6PD inh 80.5 | PfGluPho conf 71.1 | Diaphorase 10uM inactive | Diaph ctr 30uM inactive
COc1cc(C(=O)Nc2ccc(Br)cc2C(=O)c2ccccc2)cc(OC)c1OC	proKLK7 act 25.6
CNC(=O)Oc1c(C)[nH]ccc1=O	none
Cc1ccc(N2C(=O)NC(=O)/C(=C/c3ccoc3)C2=O)cc1	Neddylation inh active
CNC(=O)Oc1ccc(-c2cn3cc(Cl)ccc3n2)cc1	PfG6PD inh 68.5 | PfGluPho conf inactive
Cn1ncnc2c(=O)n(C)c(=O)nc1-2	PfG6PD inh 122.1 (no result: proKLK7 act)
O=C(N/N=C/c1c(O)n(C2CCCCC2)c(=S)[nH]c1=O)c1ccccc1	none
CC1CN=C(NCc2ccc(F)cc2)S1 (configuration not stated)	none
CN1C(=O)/C(=C\c2ccc(Br)s2)C(=O)NC1=S	PfG6PD inh 60.4
COCc1cc(OC(=O)N(C)C)nc(-c2ccccc2)n1	none
O=C1NC(=O)C(=Cc2ccc(-c3ccccc3[N+](=O)[O-])o2)C(=O)N1	PfG6PD inh 87.9 | PfGluPho conf 76.0 | Diaphorase 10uM inactive | Diaph ctr 30uM inactive
